Laboratory results as given in PubChem BioAssay.
Records with an inconclusive call do not appear. For some of these results: Results with a measured potency or affinity are listed apart.

Assay: restoration of touch response, mutant HTT neurons – whole organism, C. elegans mechanosensory neurons, N-terminal huntingtin (AID 1599)
Details: C. elegans polyQ-huntingtin mechanosensory neurons, stronger effect = higher value

First: C1CCN2C[C@@H]3CC(CN4CCCC[C@@H]34)[C@H]2C1
Second: C[C@]12CCC3c4ccc(OC(=O)CCC(=O)O)cc4CCC3C1CCC2=O (stereo partly drawn)
The rescue above control of the first is lower: -2.17 for the first, 8.92 for the second.

Compared with `CC(Oc1ccccc1)C(=O)NC1C(=O)N2C(C(=O)O)C(C)(C)S[C@H]12` (stereo partly drawn), `CC(=O)N[C@@H](Cc1c[nH]c2ccccc12)C(N)=O` is higher in rescue above control: -11.5 for the first, 23.8 for the second.

Going from `CC(NC(=O)C(NC(=O)OCc1ccccc1)C(C)C)C(=O)NC(CC(=O)O)C(=O)OC(F)F` (stereo not drawn) to `CC[C@@H](C(=O)C(C)[C@@H](O)[C@H](C)CCc1ccc(C)c(O)c1C(=O)O)C1OC(CC)(C2CC[C@](O)(CC)[C@H](C)O2)C[C@@H]1C` (stereo partly drawn), the rescue above control rises from -1.19 to 0.

First: CCC[C@@H]1C[C@@H](C(=O)NC(C(C)Cl)C2O[C@H](SC)[C@H](O)[C@@H](O)[C@H]2O)N(C)C1 (stereo partly drawn)
Second: CN[C@@H]1[C@H](O)[C@H](NC)[C@H]2O[C@@]3(O)C(=O)C[C@@H](C)O[C@H]3OC2[C@H]1O (stereo partly drawn)
The rescue above control of the first is lower: -7.48 for the first, -5.98 for the second.

Compared with `CC[C@@]1(O)C[C@H](OC2CC(N(C)C)C(OC3CC(O)C(OC4CCC(=O)C(C)O4)C(C)O3)C(C)O2)c2c(cc3c(c2O)C(=O)c2c(O)cccc2C3=O)[C@H]1C(=O)OC` (stereo partly drawn), `CCCCC(=O)OC1(C(=O)CO)C(C)CC2C3CCC4=CC(=O)C=CC4(C)[C@@]3(F)[C@@H](O)CC21C` (stereo partly drawn) is lower in rescue above control: 0 for the first, -0.98 for the second.

First: O=c1c(O)cc2c(O)oc3c(=O)c(O)cc4c3c2c1CC=4O
Second: O=c1cc(-c2ccccc2)oc2cc(O)c(O)cc12
The rescue above control of the first is lower: -6.17 for the first, 7.3 for the second.

With `C=C1C(=O)OC2C1CCC1(C)CCC=C(C)C21` (stereo not drawn) the rescue above control was 5.32.

Assay: blockers of cytochrome c efflux from mitochondria – biochemical, purified mitochondria (AID 1603);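 note: mouse liver mitochondria challenged with calcium chloride; signal normalized to the plate average as 100%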
Details: stronger effect = lower value

Compared with `C1CCN2C[C@@H]3CC(CN4CCCC[C@@H]34)[C@H]2C1`, `C[C@]12CCC3c4ccc(OC(=O)CCC(=O)O)cc4CCC3C1CCC2=O` (stereo partly drawn) is lower in cytochrome c release ratio: 1.45 for the first, 0.83 for the second.

First: CC(Oc1ccccc1)C(=O)NC1C(=O)N2C(C(=O)O)C(C)(C)S[C@H]12 (stereo partly drawn)
Second: CC(=O)N[C@@H](Cc1c[nH]c2ccccc12)C(N)=O
The cytochrome c release ratio of the first is higher: 0.66 for the first, 0.46 for the second.

Compared with `CC(NC(=O)C(NC(=O)OCc1ccccc1)C(C)C)C(=O)NC(CC(=O)O)C(=O)OC(F)F` (stereo not drawn), `CC[C@@H](C(=O)C(C)[C@@H](O)[C@H](C)CCc1ccc(C)c(O)c1C(=O)O)C1OC(CC)(C2CC[C@](O)(CC)[C@H](C)O2)C[C@@H]1C` (stereo partly drawn) is higher in cytochrome c release ratio: 0.97 for the first, 1 for the second.

Compared with `CCC[C@@H]1C[C@@H](C(=O)NC(C(C)Cl)C2O[C@H](SC)[C@H](O)[C@@H](O)[C@H]2O)N(C)C1` (stereo partly drawn), `CN[C@@H]1[C@H](O)[C@H](NC)[C@H]2O[C@@]3(O)C(=O)C[C@@H](C)O[C@H]3OC2[C@H]1O` (stereo partly drawn) is lower in cytochrome c release ratio: 1.11 for the first, 0.86 for the second.

Going from `CC[C@@]1(O)C[C@H](OC2CC(N(C)C)C(OC3CC(O)C(OC4CCC(=O)C(C)O4)C(C)O3)C(C)O2)c2c(cc3c(c2O)C(=O)c2c(O)cccc2C3=O)[C@H]1C(=O)OC` (stereo partly drawn) to `CCCCC(=O)OC1(C(=O)CO)C(C)CC2C3CCC4=CC(=O)C=CC4(C)[C@@]3(F)[C@@H](O)CC21C` (stereo partly drawn), the cytochrome c release ratio falls from 4.02 to 1.65.

Going from `O=c1c(O)cc2c(O)oc3c(=O)c(O)cc4c3c2c1CC=4O` to `O=c1cc(-c2ccccc2)oc2cc(O)c(O)cc12`, the cytochrome c release ratio falls from 1.61 to 1.21.

Compound `C=C1C(=O)OC2C1CCC1(C)CCC=C(C)C21` (stereo not drawn) has a cytochrome c release ratio of 0.81.

Assay: polyglutamine aggregate formation blockers (AID 1604)
Details: polyglutamine-induced protein aggregation inhibition assay; stronger effect = higher value; concentration not given here

Going from `C1CCN2C[C@@H]3CC(CN4CCCC[C@@H]34)[C@H]2C1` to `C[C@]12CCC3c4ccc(OC(=O)CCC(=O)O)cc4CCC3C1CCC2=O` (stereo partly drawn), the inhibition of aggregation falls from 72.7% to 33.3%.

Going from `CC(Oc1ccccc1)C(=O)NC1C(=O)N2C(C(=O)O)C(C)(C)S[C@H]12` (stereo partly drawn) to `CC(=O)N[C@@H](Cc1c[nH]c2ccccc12)C(N)=O`, the inhibition of aggregation falls from 83.6% to 60.3%.

First: CC(NC(=O)C(NC(=O)OCc1ccccc1)C(C)C)C(=O)NC(CC(=O)O)C(=O)OC(F)F (stereo not drawn)
Second: CC[C@@H](C(=O)C(C)[C@@H](O)[C@H](C)CCc1ccc(C)c(O)c1C(=O)O)C1OC(CC)(C2CC[C@](O)(CC)[C@H](C)O2)C[C@@H]1C (stereo partly drawn)
The inhibition of aggregation of the first is lower: 0.68% for the first, 74% for the second.

Going from `CCC[C@@H]1C[C@@H](C(=O)NC(C(C)Cl)C2O[C@H](SC)[C@H](O)[C@@H](O)[C@H]2O)N(C)C1` (stereo partly drawn) to `CN[C@@H]1[C@H](O)[C@H](NC)[C@H]2O[C@@]3(O)C(=O)C[C@@H](C)O[C@H]3OC2[C@H]1O` (stereo partly drawn), the inhibition of aggregation falls from 60.6% to 42.9%.

Going from `CC[C@@]1(O)C[C@H](OC2CC(N(C)C)C(OC3CC(O)C(OC4CCC(=O)C(C)O4)C(C)O3)C(C)O2)c2c(cc3c(c2O)C(=O)c2c(O)cccc2C3=O)[C@H]1C(=O)OC` (stereo partly drawn) to `CCCCC(=O)OC1(C(=O)CO)C(C)CC2C3CCC4=CC(=O)C=CC4(C)[C@@]3(F)[C@@H](O)CC21C` (stereo partly drawn), the inhibition of aggregation rises from 1.96% to 82%.

Compared with `O=c1c(O)cc2c(O)oc3c(=O)c(O)cc4c3c2c1CC=4O`, `O=c1cc(-c2ccccc2)oc2cc(O)c(O)cc12` is higher in inhibition of aggregation: 25.2% for the first, 41% for the second.

`C=C1C(=O)OC2C1CCC1(C)CCC=C(C)C21` (stereo not drawn) showed an inhibition of aggregation of -33.3%.

Assay: rescue of PC12 cells from polyQ htt toxicity – LDH release (AID 1610)
Details: PC12 mutant huntingtin toxicity, final LDH at 4 uM, stronger effect = lower value

Going from `CC(NC(=O)C(NC(=O)OCc1ccccc1)C(C)C)C(=O)NC(CC(=O)O)C(=O)OC(F)F` (stereo not drawn) to `CCCCC(=O)OC1(C(=O)CO)C(C)CC2C3CCC4=CC(=O)C=CC4(C)[C@@]3(F)[C@@H](O)CC21C` (stereo partly drawn), the normalised LDH release rises from 0.83 to 0.899.

Going from `CC[C@@]1(O)C[C@H](OC2CC(N(C)C)C(OC3CC(O)C(OC4CCC(=O)C(C)O4)C(C)O3)C(C)O2)c2c(cc3c(c2O)C(=O)c2c(O)cccc2C3=O)[C@H]1C(=O)OC` (stereo partly drawn) to `C=C1C(=O)OC2C1CCC1(C)CCC=C(C)C21` (stereo not drawn), the normalised LDH release rises from 0.363 to 0.89.
